# Measurements reported in PubChem BioAssay (EPA / NIEHS).
# Records with an inconclusive call do not appear. Calls of active or inactive are those of the source. The calls were made as follows: active = hit-call score of the fitted dose curve at least 0.9, where 1 is the maximum; inconclusive = response in the unintended direction; inactive = score below 0.9.
# Experiments:
# [1] = target: human Thyroid Receptor Alpha (TRa), THRA (gene 7067) (UniProt P10827); experiment: NVS_NR_hTRa_Antagonist: NovaScreen (NVS) Nuclear Receptor Binding Assay for human Thyroid Receptor Alpha Antagonism (TRa) (AID 2283362);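 also: activity is loss of signal relative to DMSO baseline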
# Outline: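 Cell-free AlphaLISA chemiluminescent binding read 1 h after dosing, antagonist mode; signal loss versus DMSO baseline. Primary screen in duplicate at 25 uM, then concentration series for actives.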
# [2] = target: Nuclear receptor subfamily 1 group I member 2 (Homo sapiens) (UniProt O75469); experiment: NVS_NR_hPXR: NovaScreen (NVS) Nuclear Receptor Binding Assay for human Pregnane X Receptor (PXR) (AID 2283365);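 also: a drop in FRET signal versus DMSO baseline means the compound binds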
# Outline: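 Cell-free TR-FRET binding assay with extracted human PXR protein, read 2 h after dosing. Primary screen run in duplicate at 25 uM, actives followed in concentration series; loss of signal fitted against DMSO baseline.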
# [3] = target: rat Androgen Receptor (AR), Ar (gene 24208) (UniProt P15207); experiment: NVS_NR_rAR: NovaScreen (NVS) Nuclear Receptor Binding Assay for rat Androgen Receptor (AR) (AID 2283366)
# Outline: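 Actives from a duplicate single-concentration (25 uM) primary run went on to concentration series. Displacement of radioligand was counted by filtration and scintillation, 18 h post-dose, using prostate extracts from testosterone-pretreated rats, with DMSO as baseline.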
# [4] = target: Retinoic acid receptor alpha (Homo sapiens) (UniProt P10276); experiment: NVS_NR_hRAR_Antagonist: NovaScreen (NVS) Nuclear Receptor Binding Assay for human Retinoic Acid Alpha Receptor Antagonism (RAR) (AID 2283358)
# Outline: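 Chemicals were first tested in duplicate at 25 uM, then actives in concentration series, in a cell-free TR-FRET antagonist binding format. Measurements were taken 2 hours after dosing and loss of signal was evaluated against DMSO controls.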
# [5] = target: Glucocorticoid receptor (Homo sapiens) (UniProt P04150); experiment: NVS_NR_hGR: NovaScreen (NVS) Nuclear Receptor Binding Assay for human Glucocorticoid Receptor (GR) (AID 2283363);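 as to AC50: activity is loss of specific radioligand binding signal relative to DMSO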
# Outline: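 Single-readout cell-free binding: radioligand plus extracted receptor, 16-hour dosing, filter radiodetection; 25 uM duplicate primary, concentration series secondary.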
# [6] = target: guinea pig Sigma Receptor, Non-selective Binding, SIGMAR1 (gene 100135589) (UniProt Q60492); experiment: NVS_OR_gSIGMA_NonSelective: NovaScreen (NVS) Nuclear Receptor Binding Assay for guinea pig Sigma Receptor, Non-selective Binding (AID 2283367)
# Outline: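 Test chemicals were screened in duplicate at 25 uM, then in concentration series if active, against radioligand binding to guinea pig brain membranes; filtration and scintillation counting at 1 h measured remaining bound ligand.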
# [7] = target: PGR (gene 5241) (UniProt P06401); experiment: NVS_NR_hPR: NovaScreen (NVS) Nuclear Receptor Binding Assay for human Progestron Receptor (PR) (AID 2283360);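 also: active means loss of bound radioligand signal versus DMSO baseline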
# Outline: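 T47D-derived receptor preparation, cell-free, with tritiated or iodinated radioligand displacement measured by scintillation 18 h post-dosing. Single 25 uM duplicate screen, then concentration series; signal loss relative to DMSO.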
# [8] = target: Estrogen receptor beta (Homo sapiens) (UniProt Q92731); experiment: OT_ER_ERbERb_0480: Odyssey Thera (OT) 8-hour HEK293T Protein-Complementation Assay for Estrogen Receptor-beta/-beta Homodimer (AID 2283357);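 also: active means signal gain over DMSO baseline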
# Outline: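 Fluorescence gain from complemented reporter fragments on ER-beta LBD homodimer in HEK293T was quantified against DMSO controls after 8 h treatment, fixation in 4% formaldehyde and Draq5 staining.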
# Chain of Nuclear receptor subfamily 1 group I member 2 (Homo sapiens) (O75469 whole entry, looked up): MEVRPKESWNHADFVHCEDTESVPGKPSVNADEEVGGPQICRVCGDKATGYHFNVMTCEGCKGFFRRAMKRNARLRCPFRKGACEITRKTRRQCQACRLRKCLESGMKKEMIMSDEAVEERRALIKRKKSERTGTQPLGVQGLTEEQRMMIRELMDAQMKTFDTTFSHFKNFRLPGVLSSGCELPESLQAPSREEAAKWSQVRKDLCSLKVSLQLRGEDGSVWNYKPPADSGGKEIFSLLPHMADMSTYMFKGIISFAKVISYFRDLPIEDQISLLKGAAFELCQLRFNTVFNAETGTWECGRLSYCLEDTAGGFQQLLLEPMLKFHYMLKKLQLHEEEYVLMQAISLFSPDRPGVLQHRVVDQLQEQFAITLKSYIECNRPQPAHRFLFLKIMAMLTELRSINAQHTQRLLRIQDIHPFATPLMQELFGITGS
# Chain of rat Androgen Receptor (AR), Ar (gene 24208) (P15207 whole entry, looked up): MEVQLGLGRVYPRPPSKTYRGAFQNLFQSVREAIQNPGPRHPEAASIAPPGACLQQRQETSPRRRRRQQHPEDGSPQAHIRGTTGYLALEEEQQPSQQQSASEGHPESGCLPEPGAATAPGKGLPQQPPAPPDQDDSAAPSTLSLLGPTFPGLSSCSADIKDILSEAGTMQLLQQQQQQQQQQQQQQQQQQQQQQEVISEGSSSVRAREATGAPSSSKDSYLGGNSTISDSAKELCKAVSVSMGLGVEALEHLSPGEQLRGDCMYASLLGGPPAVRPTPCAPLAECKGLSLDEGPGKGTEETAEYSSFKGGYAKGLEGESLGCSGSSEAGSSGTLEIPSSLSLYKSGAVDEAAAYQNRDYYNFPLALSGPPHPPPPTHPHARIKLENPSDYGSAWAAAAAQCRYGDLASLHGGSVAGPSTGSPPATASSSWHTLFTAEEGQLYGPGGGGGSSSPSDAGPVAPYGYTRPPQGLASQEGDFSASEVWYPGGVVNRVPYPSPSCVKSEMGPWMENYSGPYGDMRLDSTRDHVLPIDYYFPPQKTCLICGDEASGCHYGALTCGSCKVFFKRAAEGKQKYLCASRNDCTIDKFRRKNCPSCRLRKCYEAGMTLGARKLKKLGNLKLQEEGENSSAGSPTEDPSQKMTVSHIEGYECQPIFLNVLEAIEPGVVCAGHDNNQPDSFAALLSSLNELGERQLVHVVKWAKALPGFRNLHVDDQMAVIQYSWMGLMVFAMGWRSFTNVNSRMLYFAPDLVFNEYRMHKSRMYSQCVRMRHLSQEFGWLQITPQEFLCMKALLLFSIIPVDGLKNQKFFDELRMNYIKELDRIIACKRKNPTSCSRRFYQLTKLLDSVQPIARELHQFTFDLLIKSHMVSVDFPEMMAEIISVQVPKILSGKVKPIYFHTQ
# Chain of Glucocorticoid receptor (Homo sapiens) (P04150 whole entry, looked up): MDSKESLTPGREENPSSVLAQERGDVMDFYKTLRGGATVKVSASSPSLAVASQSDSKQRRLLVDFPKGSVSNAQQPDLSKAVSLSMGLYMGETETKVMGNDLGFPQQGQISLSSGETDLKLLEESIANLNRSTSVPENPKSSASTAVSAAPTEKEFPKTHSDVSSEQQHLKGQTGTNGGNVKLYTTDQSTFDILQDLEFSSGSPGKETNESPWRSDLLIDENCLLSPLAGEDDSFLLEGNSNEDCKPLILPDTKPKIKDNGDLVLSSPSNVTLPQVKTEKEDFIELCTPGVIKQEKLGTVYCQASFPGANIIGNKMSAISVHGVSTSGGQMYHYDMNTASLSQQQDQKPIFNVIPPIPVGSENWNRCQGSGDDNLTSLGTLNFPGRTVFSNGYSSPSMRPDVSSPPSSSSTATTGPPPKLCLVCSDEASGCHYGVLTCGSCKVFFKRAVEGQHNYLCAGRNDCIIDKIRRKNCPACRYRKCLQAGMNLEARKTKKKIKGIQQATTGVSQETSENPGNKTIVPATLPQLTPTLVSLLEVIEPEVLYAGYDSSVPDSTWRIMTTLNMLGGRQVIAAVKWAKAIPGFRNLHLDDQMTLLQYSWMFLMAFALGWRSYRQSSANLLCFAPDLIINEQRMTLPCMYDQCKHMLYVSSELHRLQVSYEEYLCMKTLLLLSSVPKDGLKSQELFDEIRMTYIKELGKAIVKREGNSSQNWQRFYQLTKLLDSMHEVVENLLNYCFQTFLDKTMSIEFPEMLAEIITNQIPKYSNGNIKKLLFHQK
# Chain of guinea pig Sigma Receptor, Non-selective Binding, SIGMAR1 (gene 100135589) (Q60492 whole entry, looked up): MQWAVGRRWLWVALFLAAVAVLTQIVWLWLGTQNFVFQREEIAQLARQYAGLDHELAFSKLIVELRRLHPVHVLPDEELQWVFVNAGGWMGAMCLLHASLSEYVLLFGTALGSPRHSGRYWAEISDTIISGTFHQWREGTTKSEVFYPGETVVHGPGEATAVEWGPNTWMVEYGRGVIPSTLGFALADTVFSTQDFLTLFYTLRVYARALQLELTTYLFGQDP
# Chain of Estrogen receptor beta (Homo sapiens) (Q92731 whole entry, looked up, the tested form may be a part): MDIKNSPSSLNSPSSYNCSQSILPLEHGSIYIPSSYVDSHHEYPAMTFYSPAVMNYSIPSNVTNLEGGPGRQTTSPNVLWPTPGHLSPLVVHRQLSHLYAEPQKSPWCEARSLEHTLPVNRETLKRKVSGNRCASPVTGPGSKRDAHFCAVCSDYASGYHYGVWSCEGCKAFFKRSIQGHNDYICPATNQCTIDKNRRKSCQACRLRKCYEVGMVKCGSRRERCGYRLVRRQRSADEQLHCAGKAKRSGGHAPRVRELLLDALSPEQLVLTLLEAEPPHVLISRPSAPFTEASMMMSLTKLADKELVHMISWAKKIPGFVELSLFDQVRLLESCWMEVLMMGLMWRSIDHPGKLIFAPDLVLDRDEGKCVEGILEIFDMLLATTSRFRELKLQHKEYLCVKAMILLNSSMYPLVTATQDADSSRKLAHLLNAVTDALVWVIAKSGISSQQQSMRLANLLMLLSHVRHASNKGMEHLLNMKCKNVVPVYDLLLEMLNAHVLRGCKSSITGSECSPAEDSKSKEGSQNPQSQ
# Chain of PGR (gene 5241) (P06401 whole entry, looked up): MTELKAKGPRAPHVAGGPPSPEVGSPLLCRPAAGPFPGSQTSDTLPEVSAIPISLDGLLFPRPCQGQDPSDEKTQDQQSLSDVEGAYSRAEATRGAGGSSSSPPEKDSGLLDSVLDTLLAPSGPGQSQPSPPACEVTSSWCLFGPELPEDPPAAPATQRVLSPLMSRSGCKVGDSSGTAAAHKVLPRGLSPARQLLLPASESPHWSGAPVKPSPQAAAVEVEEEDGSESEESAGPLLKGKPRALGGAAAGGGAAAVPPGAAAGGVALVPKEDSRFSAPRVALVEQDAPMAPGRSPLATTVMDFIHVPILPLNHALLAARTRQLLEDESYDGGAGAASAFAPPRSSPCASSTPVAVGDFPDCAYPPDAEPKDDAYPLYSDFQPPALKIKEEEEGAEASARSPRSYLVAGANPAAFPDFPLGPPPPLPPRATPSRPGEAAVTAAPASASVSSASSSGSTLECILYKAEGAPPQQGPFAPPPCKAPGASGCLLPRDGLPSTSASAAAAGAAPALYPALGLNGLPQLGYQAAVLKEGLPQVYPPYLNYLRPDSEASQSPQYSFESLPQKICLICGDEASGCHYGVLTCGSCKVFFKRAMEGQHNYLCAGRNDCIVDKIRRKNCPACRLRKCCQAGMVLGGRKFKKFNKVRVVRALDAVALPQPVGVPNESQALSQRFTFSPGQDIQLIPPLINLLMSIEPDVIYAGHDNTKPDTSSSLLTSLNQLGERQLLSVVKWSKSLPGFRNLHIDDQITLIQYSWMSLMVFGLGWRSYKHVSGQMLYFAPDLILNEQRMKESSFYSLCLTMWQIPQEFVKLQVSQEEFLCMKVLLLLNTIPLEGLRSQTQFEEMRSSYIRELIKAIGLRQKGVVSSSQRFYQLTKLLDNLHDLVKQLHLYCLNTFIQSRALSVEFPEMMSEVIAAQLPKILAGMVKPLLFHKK
# Chain of human Thyroid Receptor Alpha (TRa), THRA (gene 7067) (P10827 whole entry, looked up): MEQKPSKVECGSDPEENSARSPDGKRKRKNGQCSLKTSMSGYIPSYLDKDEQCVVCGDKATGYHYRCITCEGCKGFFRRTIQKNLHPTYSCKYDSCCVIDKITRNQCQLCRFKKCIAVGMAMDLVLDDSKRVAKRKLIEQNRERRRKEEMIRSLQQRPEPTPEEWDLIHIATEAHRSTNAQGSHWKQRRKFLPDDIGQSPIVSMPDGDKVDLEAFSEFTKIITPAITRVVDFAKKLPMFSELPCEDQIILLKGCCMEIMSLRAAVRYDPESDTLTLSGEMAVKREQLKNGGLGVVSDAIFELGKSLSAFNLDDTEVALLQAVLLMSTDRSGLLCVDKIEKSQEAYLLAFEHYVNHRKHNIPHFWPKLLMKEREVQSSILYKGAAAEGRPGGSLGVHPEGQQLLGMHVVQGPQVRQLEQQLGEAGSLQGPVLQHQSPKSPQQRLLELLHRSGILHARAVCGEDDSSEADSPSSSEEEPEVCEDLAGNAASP
# Chain of Retinoic acid receptor alpha (Homo sapiens) (P10276 whole entry, looked up): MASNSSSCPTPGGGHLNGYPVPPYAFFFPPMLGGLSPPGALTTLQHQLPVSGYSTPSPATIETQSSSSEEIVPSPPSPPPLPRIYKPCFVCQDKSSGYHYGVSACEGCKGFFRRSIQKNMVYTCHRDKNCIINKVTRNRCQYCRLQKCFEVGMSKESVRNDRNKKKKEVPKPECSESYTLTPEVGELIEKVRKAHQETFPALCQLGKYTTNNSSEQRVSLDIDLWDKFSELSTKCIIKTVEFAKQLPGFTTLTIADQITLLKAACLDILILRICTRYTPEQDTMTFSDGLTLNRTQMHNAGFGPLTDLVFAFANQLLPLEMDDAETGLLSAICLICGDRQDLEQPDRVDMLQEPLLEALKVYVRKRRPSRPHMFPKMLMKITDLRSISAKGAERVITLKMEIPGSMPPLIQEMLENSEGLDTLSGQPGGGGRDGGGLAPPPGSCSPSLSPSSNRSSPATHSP
compound,measurement,setting,value
O=C(Nc1ccc2c(O)c(N=Nc3ccc(N=Nc4ccc(S(=O)(=O)O)cc4)cc3)c(S(=O)(=O)O)cc2c1)c1ccccc1,AC50,[1],9.08 µM (active)
same,AC50,[2],1.19 µM (active)
CC(C)CCCCCCc1ccc(OCCOCCO)cc1,outcome,[2],inactive
Cc1ccc(S(=O)(=O)Oc2ccc(N=Nc3ccc(-c4ccc(N=Nc5c(O)ccc6cc(S(=O)(=O)O)cc(S(=O)(=O)O)c56)c(C)c4)cc3C)cc2)cc1,AC50,[3],0.463 µM (active)
CCCCCCCCC=CCCCCCCCC1=NCCN1CCO,AC50,[3],7.33 µM (active)
CCCCCCCCc1ccc(S(=O)(=O)O)cc1,AC50,[4],16.8 µM (active)
same,AC50,[5],17 µM (active)
C1=CC2C3C=CC(C3)C2C1 (centres undefined),AC50,[6],13 µM (active)
Oc1c(Cl)cc(Cl)c(Cl)c1Cc1c(O)c(Cl)cc(Cl)c1Cl,outcome,[7],inactive
same,AC50,[5],4.34 µM (active)
same,AC50,[3],2.06 µM (active)
O=C1NC2NC(=O)NC2N1 (centres undefined),AC50,[8],22.1 µM (active)
same,outcome,[2],inactive
CC(C=O)Cc1ccc(C(C)(C)C)cc1 (centres undefined),outcome,[8],inactive
same,AC50,[6],2.97 µM (active)
Cc1ccc(S(N)(=O)=O)cc1,outcome,[5],inactive
same,outcome,[2],inactive
COc1ccc(CCN2CCC(Nc3nc4ccccc4n3Cc3ccc(F)cc3)CC2)cc1,outcome,[7],inactive
same,AC50,[6],1.24 µM (active)
CC1(C)C(=O)N(Cl)C(=O)N1Br,outcome,[1],inactive
CCCCCCCCCCCCN1CCCCCC1=O,outcome,[2],inactive
CSCCC=O,outcome,[8],inactive
same,outcome,[2],inactive
c1ccc2[nH]cnc2c1,outcome,[6],inactive
Clc1ccc(C(c2ccccc2Cl)C(Cl)Cl)cc1 (centres undefined),AC50,[8],3.87 µM (active)
same,outcome,[2],inactive
CCCCCCCCN1CCCC1=O,outcome,[8],inactive
same,outcome,[2],inactive
CCCCCCCC(=O)OCC(O)CO (centres undefined),outcome,[2],inactive
